Measurements taken from the supplement of paper PMC6555819.

Key:
Test in all cases: PBM binding z-score (relative to random genomic background probes); higher = stronger binding; sequences stand for … in GC…GCGATTGACAGCGTAGAATGAAGG
[1] = tested on: FXR:RXRa (NR concentration 270 nM, RXRa partner concentration 90 nM)
Method in brief: (§1)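 Probes were double-stranded and carried 34-nt variable regions with direct-repeat seeds, single-nucleotide variants, half-site ablations and random human genomic background sequences, printed on custom Agilent 4×180K protein-binding microarrays. Arrays were incubated 1 h with ligand-free nuclear receptor dimers in PBS pH 7.4, 2% milk, 0.02% Triton X-100, 1 mM DTT, 0.2 mg/mL BSA and 0.4 mg/ml salmon testes DNA. Antibodies against each partner (one per run) detected binding, and scanned fluorescence was regression-normalized. Binding z-scores use the random background probes as reference.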

[2] = tested on: LXRa:RXRa (NR concentration 270 nM, RXRa partner concentration 90 nM)
Method in brief: as §1

[3] = tested on: LXRa homodimer (NR concentration 270 nM)
Method in brief: as §1

[4] = tested on: LXRb:RXRa (NR concentration 270 nM, RXRa partner concentration 90 nM)
Method in brief: as §1

[5] = tested on: LXRb homodimer (NR concentration 270 nM)
Method in brief: as §1

[6] = tested on: PPARa:RXRa (NR concentration 270 nM, RXRa partner concentration 90 nM)
Method in brief: as §1

[7] = tested on: PPARg:RXRa (NR concentration 180 nM, RXRa partner concentration 90 nM)
Method in brief: as §1

[8] = tested on: PPARg:RXRa 270nM:90nM, anti-RXR (NR concentration 270 nM, RXRa partner concentration 90 nM)
Method in brief: as §1

[9] = tested on: PPARg:RXRa 30nM:10nM, anti-RXR (NR concentration 30 nM, RXRa partner concentration 10 nM)
Method in brief: as §1

[10] = tested on: PPARg:RXRa 90nM:30nM, anti-RXR (NR concentration 90 nM, RXRa partner concentration 30 nM)
Method in brief: as §1

Sequence | PBM binding z-score [1] | PBM binding z-score [2] | PBM binding z-score [3] | PBM binding z-score [4] | PBM binding z-score [5] | PBM binding z-score [6] | PBM binding z-score [7] | PBM binding z-score [8] | PBM binding z-score [9] | PBM binding z-score [10]
CGTCCAAGGTCAATGCTAGGTCAGTTAAAGCATT | 6.86 | 5.46 | 3.07 | 4.57 | 0.641 | 5.2 | 3.88 | 4.44 | 1.26 | 3.34
CGTCCAAGGTCAGAAGGTCAGTGAAAGCGACGTG | 5.88 | 4.43 | 0.719 | 3.22 | -0.0292 | 5 | 3.62 | 4.51 | 0.861 | 3.11
TCTGCTAGGTCTACGATGGTCAGCTAATCTGCTA | -0.634 | -0.811 | -1.12 | -0.871 | -0.759 | -0.453 | -0.582 | -0.0115 | 1.48 | 0.437
GGAACGAGGACAAAGTTGATAGCATCTGTCGACG | -0.0589 | -0.208 | -0.722 | -0.455 | -0.842 | 2.4 | 4.11 | 5.44 | 3.91 | 5.14
CGTCCAAGGTCAGCAGGTCATTGAAAGCGACGTG | 6.58 | 4.67 | 1.51 | 3.86 | -0.214 | 5.46 | 5.09 | 4.94 | 1.14 | 3.42
CGTCCAAGGTCAGAGAGATCAGTGAATGCCGAGT | 4.93 | 2.88 | 0.0283 | 2.25 | 0.0679 | 3.73 | 2.1 | 2.59 | 0.164 | 1.22
AGAATGAGGTTACCAAAGAGCAGGGAAACGCTTG | 1.71 | 5.78 | -0.463 | 2.41 | -0.39 | 3.05 | 2.22 | 2.47 | 0.623 | 1.44
GCAGACAGGGGAAACGCAGGTAACTCAGGGTGGC | -0.526 | -0.555 | -0.616 | -0.597 | -1.27 | -0.505 | 0.299 | -0.604 | -1.01 | -0.89
CGAGACAGGTGAAAGGTAACTCAGTCTGGTACGC | 0.533 | 0.602 | -0.513 | 0.732 | -0.851 | 3.47 | 5.43 | 6.27 | 4.23 | 6.7
CCTACTGGGCCATCAGGTCCTTGATATCAACGTT | -0.312 | -0.421 | -0.282 | -0.452 | -0.521 | 0.449 | 0.742 | 1.4 | -0.0903 | 0.582
GCTAGTTGGTCAGTCAAAGGTCACACACCGGTCG | 3.52 | 4.41 | 4.17 | 3.94 | 0.493 | 4.62 | 5.33 | 5.92 | 4.22 | 5.9
CGAACTAGGTCAGAACAGGACTGTGAAGGATGAT | 0.728 | 0.692 | -0.197 | 0.252 | -0.415 | 2.98 | 5.13 | 4.21 | 1.77 | 3.09
GATACAGGGTCAAGGCCTGAGTACGCGTATTGAT | 6.17 | 3.94 | -0.32 | 3.35 | -0.67 | 5.35 | 5.34 | 5.5 | 2.3 | 4.29
TAACCTAGGTCAGATCGGGCCAGTATACGCTATA | 2.84 | 2.52 | 0.693 | 1.64 | 0.561 | 2.29 | 1.87 | 2.06 | 0.906 | 1.62
GCTTACGGCTCAAAGGTTATAGCATGAATAGAAT | 0.876 | 1.45 | 0.0597 | 1.7 | -0.639 | 2.62 | 2.18 | 3.88 | 1.46 | 3.1
TCTAGTTGGTCAAAGGACACACACTCGAAATGCG | 1.06 | 0.757 | 0.232 | 1.05 | 0.181 | 2.19 | 4.59 | 5.5 | 4.95 | 5.8
CCGAGTAGGTTATGGGACATTCAGGCAACGGTGA | 0.111 | 0.356 | 0.00939 | 0.277 | 0.141 | 0.923 | 1.53 | 2.35 | 0.542 | 1.74
ATCTCTGGGTAAAAGTTCAGTGAATCCCGAGGAT | 0.844 | 1.38 | 1.37 | 1.04 | 1.4 | 4.12 | 7.38 | 7.77 | 6.93 | 9.04
GCTAGCTGGTCAGTAAAAGGTCACACACCGGTCG | 3.2 | 4.47 | 4.35 | 3.88 | 0.195 | 4.21 | 2.43 | 4.13 | 1.46 | 3.75
TGAATGAGGTTAGAAGATCAGGGAACGTTGCAAA | 0.452 | 0.337 | -0.383 | 0.0743 | -0.188 | 1.59 | 0.84 | 1.29 | 0.759 | 0.966
TCTTGTAGATCAATATAGGTTAAGAAAGTGCGCT | 0.801 | 2.72 | 0.469 | 1.28 | 0.58 | 1.97 | 0.81 | 2.09 | 3.36 | 2.56
ACTATTAGTTGACTTAAGGCAACCGATACGACGC | 0.413 | 0.299 | 0.175 | 0.537 | 1.03 | 0.139 | 0.967 | 0.607 | 0.511 | 0.394
CCTTACGGGTCACTCCAGGTTATGGCATCGGAGT | 4.99 | 7.21 | 1.54 | 4.4 | -0.0375 | 4.24 | 3.15 | 3.76 | 0.907 | 2.67
CGTCCAAGGTCAAGGTCAGGGAAAGAGACTCGAA | 7.19 | 5.97 | 1.22 | 4.87 | 0.963 | 6.11 | 6.41 | 7.28 | 3.93 | 5.91
GATACAGCGTCAGCTAGAGGCCAGAGTATGGAAA | -1.06 | -0.907 | -0.84 | -1.11 | -1.5 | -1.18 | 0.184 | -0.842 | -0.638 | -1
